FGF22 binding = FGF22 (human) thermal shift binding; Q9HCT0; recombinant FGF22 thermal shift, SYPRO orange fluorescence; percent of sucrose octasulfate shift, DMSO zero; activity (Tm shift, normalised), % at 9.99 µM; actives 1.5% (n = 340,000); AID 651658;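 active means mean Tm shift, scaled 0 neutral to 100 positive control, at about 1.3% or above, every replicate too, limit read from the data; inconclusive means no clear call, values can overlap the other calls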
Target sequence (Q9HCT0 whole entry, looked up): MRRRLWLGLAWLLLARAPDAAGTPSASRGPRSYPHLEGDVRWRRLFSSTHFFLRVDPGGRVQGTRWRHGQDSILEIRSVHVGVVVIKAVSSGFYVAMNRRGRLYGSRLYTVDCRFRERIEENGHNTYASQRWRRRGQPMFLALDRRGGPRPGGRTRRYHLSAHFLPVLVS
SMARCA2 act = increases SMARCA2 function in MMTV reporter cells. MG213 cells, MMTV-luciferase reporter, dexamethasone, overnight. activation, % at 9.1 µM. actives 1% (n = 370,000). AID 652017; in the data active means activation above about 7.8%;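 further: 0% = vehicle wells and 100% = reference activator wells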
MITF act = MITF TRPM1 promoter activation in melanoma cells. AID 588334. activation, % at 12.5 µM. SK-MEL-5 TRPM1-promoter luciferase, 24 h; % of positive control, neutral wells = 0. actives 0.75% (n = 300,000);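 active means mean activation of at least 80% with every replicate also reaching 80%; inconclusive means mean reaches 80% but some replicate falls short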;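 further: 0% = neutral control wells and 100% = parthenolide positive control wells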
AF4-AF9 inh = MLL-AF4/AF9 protein interaction inhibition. AlphaScreen, biotin-AF4 peptide binding to FLAG-AF9. inhibition, % at 10 µM. actives 0.47% (n = 350,000). AID 651704;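 active means every replicate reaching a set inhibition limit, whatever the replicate mean, cut at about 25% in these data; inconclusive means mean inhibition reaches that limit but some replicates miss it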;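 further: 0% = plate neutral control median and 100% = total signal loss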
Wnt bcat act = Wnt/beta-catenin pathway activation. Wnt/beta-catenin reporter cell assay, activator, plate reader. activation, % at 9.35 µM. actives 1.2% (n = 300,000); in the data active means activation above about 30%, passing the limit was not always enough; inconclusive means no clear call, values can overlap the other calls;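 further: 0% = neutral control wells and 100% = positive control wells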
esBAF inh = SWI/SNF esBAF complex inhibition | reporter increase, % at 12.5 µM | actives 2% (n = 350,000) | AID 602393 | mouse ES cells, Bmi1-luciferase knock-in reporter, 24 h; 100% = twice the neutral-well signal; in the data active means activation above about 40%; inconclusive means no clear call, values can overlap the other calls;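 further: 0% = median of the plate's neutral control wells and 100% = double that signal; a rise in the Bmi1 reporter signal indicates esBAF inhibition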
* hit, by the source's call; u = inconclusive; x = no result shown. Sampled rows, rich in hits. Any-hit rate of the full collection: about 4.3%.

SMILES	FGF22 binding	SMARCA2 act	MITF act	AF4-AF9 inh	Wnt bcat act	esBAF inh
Cc1c(/C=C/C(=O)c2ccc(Cl)s2)cnn1C	x	0	x	x	61*	u
O=C(N/C=C/n1cnc2cc(C(F)(F)F)ccc21)c1ccc(F)cc1	0	-3	x	-1	x	-4
Fc1ccc2c(Cl)c(-c3nnc(-c4cccs4)o3)sc2c1	x	2	x	x	44*	-11
CC=Cc1ccc2n(c1=O)C[C@@H]1[C@@H](CO)[C@H](C(=O)NCCC)N(C(=O)c3cccnc3)[C@H]21 (mixture of isomers)	x	x	x	-4	x	x
O=C(C[C@H]1CC[C@@H]2[C@H](COC[C@H](O)CN2Cc2ccc(Cl)cc2)O1)NCCc1ccccc1	0	x	x	1	x	2
O=C(C[C@@H]1CC[C@H]2[C@@H](COC[C@H](O)CN2Cc2ccccc2)O1)NCc1ccccc1Cl	0	x	x	-1	x	-3
O=C(C[C@H]1CC[C@@H](NC(=O)C2CCC2)[C@H](CO)O1)Nc1nccs1	0	x	x	-2	x	-1
COc1ccc(NC(=O)Nc2ccc(C)cc2OC(F)F)cc1OC	x	-5	x	x	x	-9
COc1ccc(CN(C)C[C@H]2OCCCC[C@@H](C)Oc3ccc(NC(=O)Nc4ccc5c(c4)OCO5)cc3C(=O)N([C@@H](C)CO)C[C@@H]2C)cc1	-1	x	x	28*	x	-7
Cc1ccccc1NC(=O)C(=O)c1cn(C)c2ccccc12	0	3	41	0	2	56*
CC(CC(=O)c1cccs1)CC(=O)c1cccs1	0	6	69	-7	15	70*
O=C(Nc1ccccc1)C1CCCN(C(=O)c2ccc(Cl)cc2)C1 (stereo unspecified)	43*	-3	0	-2	-11	x
COc1ccc(Cc2nnc(NC(=O)C(C)C)s2)cc1	0	-3	x	0	5	-2
COc1cc2ccccc2cc1C(=O)Nc1ccc(Cl)cn1	0	1	47	-2	10	67*
Cc1ccc(Nc2ncc3c(n2)CC(C)(C)CC3=O)cc1	0	5	91*	-1	-1	x
COc1ccc(NC(=O)NCc2ccco2)cc1OC	44*	6	4	1	1	x
CC(=O)c1cccc(NC(=O)NCc2ccc3c(c2)OCO3)c1	0	-1	8	-1	2	5
c1ccc(-n2nnc(-c3cccnc3)n2)cc1	0	5	91*	2	28	58*
COc1ccc(-c2csc(N(CCCN(C)C)C(=O)c3ccccc3C)n2)cc1	0	-1	x	31*	-2	-12
O=C(COc1ccc(Cl)cc1)NCc1nnc(SCC(=O)N2CCCCC2)o1	x	4	x	x	5	-6
COc1ccc(-n2nc3cc(N)c(Br)cc3n2)cc1	0	3	x	3	5	57*
C[C@@H]1CN([C@H](C)CO)C(=O)Cc2cc(NC(=O)Nc3ccc(F)cc3)ccc2O[C@H]1CN(C)S(=O)(=O)c1cccs1	0	x	x	3	x	-3
COc1ccc(Nc2nc(N)nc(CSc3nnc(N)s3)n2)cc1	x	6	x	x	x	10
C=CCSc1n[nH]c(-c2ccc(OC)cc2)n1	x	4	101*	x	x	54*
CCc1cccc(NC(=O)C2CCN(c3ncnc4sc(C)c(C)c34)CC2)c1	0	-1	x	-2	-1	6
SMILES	FGF22 binding	SMARCA2 act	MITF act	AF4-AF9 inh	Wnt bcat act	esBAF inh
COc1ccc2[nH]c(=O)c(CNc3ccccc3)cc2c1	x	7	17	x	28	85*
O=C(Nc1ccc2c(c1)OCCO2)C1CCCN(S(=O)(=O)c2cccs2)C1 (stereo unspecified)	x	x	-8	x	x	48*
CC1(C)CC(=O)/C(=N/Nc2ccc(Cl)cc2)CO1	41	4	69	-3	52*	55*
CCN1CCN(Cc2nc3ccc([N+](=O)[O-])cc3c(=O)n2-c2ccc(OC)cc2OC)CC1	0	2	-10	0	2	x
COc1ccc(C)cc1S(=O)(=O)Nc1cccc(-c2ccc(N3CCCCCC3)nn2)c1	0	1	14	2	6	u
COc1ccc(Cl)cc1C(=O)O/N=C(\N)c1ccncc1	0	1	22	-2	5	x
COCCOC(=O)N1C(=O)[C@@]2(c3cc(C#CCNC(N)=O)ccc31)[C@H](c1ccccc1OCCO)N1[C@H](c3ccccc3)[C@H](c3ccccc3)OC(=O)[C@H]1[C@@H]2C(N)=O	1	x	x	-13	x	x
C[C@@H]1CCCCO[C@@H](CN(C)S(=O)(=O)c2ccc(Cl)cc2)[C@H](C)CN([C@H](C)CO)C(=O)c2cc(NC(=O)c3ccccc3)ccc2O1	0	x	x	2	x	1
O=C(COC(=O)c1ccc(S(=O)(=O)N2CCOCC2)cc1)Nc1ccccc1F	0	-4	3	-4	7	-4
CC(=O)Nc1cccc(Oc2ccc(-c3noc(C)n3)cc2)c1	x	3	56	x	27	72*
CCc1ccc(C2C3=C(CCCC3=O)OC3=C2C(=O)CCC3)cc1	43*	-1	-4	0	-1	x
C[C@H]1CN([C@@H](C)CO)C(=O)Cc2cc(N(C)C)ccc2O[C@H]1CN(C)Cc1ccc2c(c1)OCO2	0	x	x	4	x	2
COc1cccc(-c2ccc3c(c2)[C@@H]2[C@@H](CCN2C(=O)c2ccccn2)[C@H](CO)N3)c1	-1	x	x	6	x	30
COc1ccc(C(=O)Nc2nc3c(s2)Cc2cc(OC)ccc2-3)cc1	x	-2	6	x	x	12
CCOC(=O)c1cnc(SCc2ccc(C)cc2)nc1N	x	2	74	x	x	61*
N=C1C(c2nc3ccccc3s2)=C(O)CN1Cc1ccco1	x	7	88*	x	x	53*
COc1cc2c(cc1OC)-c1cc(Nc3ccc(N(C)C)cc3)nc(=O)n1CC2	0	7.8*	27	1	0	x
O=C(CCN1CCCCC1)N[C@H]1CC[C@@H](CCNS(=O)(=O)c2ccccc2)O[C@H]1CO	0	x	x	1	x	0
Cc1ccc(-c2csc(NC(=O)CSc3nc(C)cs3)n2)cc1	x	-4	46	x	6	45*
Cc1ccc(-c2nnc(-c3cccnc3)o2)cc1	0	2	u	-1	27	20
COc1cc(NC(=O)c2cccc([N+](=O)[O-])c2)ccc1NC(=O)c1ccco1	44*	-3	14	-1	-3	x
COC(=O)c1cc(NC(=O)/C=C/c2ccccc2)ccc1O	43*	2	x	4	8	x
CC1CCc2c(sc(NC(=O)c3noc4c3CCCC4)c2C(N)=O)C1 (stereo unspecified)	0	-2	141*	-8	29	x
Cc1nnc(SCc2ccccc2)[nH]c1=O	0	0	-5	0	0	x
CC1CCN(C(=O)c2cc(-c3ccccc3O)on2)CC1	0	4	104*	-13	63*	35

Screening data deposited in PubChem by several laboratories.
